The test has as its system Trypanosoma brucei. The test is described as follows: Trypanosoma brucei 72 hour study. In kind it is functional, organism-based. More on the design: scale not given: in the data most compounds retested in dose-response had high values.

Screen size: about 66,000 compounds; about 960 (1.5%) showed an effect of 50% or more. Only a selection was taken, and strong results are over-represented in it overall.

For the molecule `Cc1nccc(N[C@H]2CN(C(=O)CN3CCCC3=O)C[C@@H]2C(C)C)n1`, the “Percent Effect” value (30 µM, 30.03 µM) is reported as -19.05%. In the case of `Cn1nc(CN2CCC(c3ccncc3)CC2)c2c(Cl)cccc21`, where the note is “30.3 µM, […]”, the “Percent Effect” value is 31.87%. Regarding `Cc1nc(NC(=O)C2CCCN(C(N)=O)C2)sc1-c1ccccc1` (configuration not stated), the “Percent Effect” value (30 µM, 30.03 µM) stood at 57.12%. Still for that read-out and setting: the same measure for `COc1ccccc1CC1CCCN(CCC#N)C1` (configuration not stated): -5.815%; for `COc1ccc(CC(=O)N2Cc3nccn3CC(CN(C)C)C2)cc1.O=C(O)C(F)(F)F` (configuration not stated): -47.37%. As for `Cc1nn(C)cc1CNCc1ccc(N(C)C)cc1`, the “Percent Effect” value (30.3 µM, […]) came to -17.42%.

Turning to `Cn1nc(C(=O)N2CCOCC2)cc1C(=O)Nc1c(Cl)cccc1Cl`, for the setting “30 µM, 30.03 µM”, the “Percent Effect” value is listed as -27.89%.

On to `CC(=O)Nc1nc(C(=O)NCCOc2ccccc2F)cs1`, for which the “Percent Effect” value (30.3 µM, […]) is -41.52%. Consider `CCCN(C(=O)c1cnccn1)c1nc2c(s1)CCc1c-2cnn1C`, for which the “Percent Effect” value (30.3 µM, […]) is on record as 47.96%. `CCn1cc(Cl)c(C(=O)NCCOC)n1`: the “Percent Effect” value (30.3 µM, […]) was -26.01%. As for `Cc1cc(N2CCC(N(C)C(=O)c3ccccc3F)CC2)nc(C)n1`, under “30 µM, 30.03 µM”, the “Percent Effect” value is on record as -12.35%. In the case of `CCC1CCCCN1CCNC(=O)N1CCN(Cc2ccon2)CC1` (configuration not stated), the “Percent Effect” value (30 µM, 30.03 µM) is on record as 20.59%. Regarding `CC(=O)N1CCN(Cc2ccc(F)cc2)CC2(CC(=O)N(C)C2)C1.O=C(O)C(F)(F)F` (configuration not stated), the “Percent Effect” value (30.3 µM, […]) was -72.99%. For the molecule `CN1CCCc2c1nc1c(c2N)CCCC1.O=C(O)C(=O)O`, the “Percent Effect” value (30.3 µM, […]) is listed as 6.357%.

In the case of `CCOc1cc(CNC(=O)c2cnn(CC)c2C(F)(F)F)ccn1`, the “Percent Effect” value (30 µM, 30.03 µM) is recorded as 1.219%.

Turning to `CC(C)n1ccnc1C1CCN(Cc2ccc(Cl)c(F)c2)CC1`, the “Percent Effect” value (30 µM, 30.03 µM) is 33.49%.

Consider `Cc1cc(C(=O)N2CCc3nc(C4CCCN4)ncc3C2)cs1.Cl` (configuration not stated), for which the “Percent Effect” value (30.3 µM, […]) is listed as -23.19%. For the molecule `C1CCCN(C2CCCN(Cc3noc(C4CC4)n3)C2)CC1` (configuration not stated), the “Percent Effect” value (30.3 µM, […]) came to 49.07%.

In the case of `CN(C)C(=O)CN1C(=O)C[C@@H]2[C@@H]1CCN2Cc1cccc(C#N)c1.O=C(O)C(F)(F)F`, under “30.3 µM, […]”, the “Percent Effect” value is -180.8%.

Take `O=C(CCc1ccco1)N1CCc2[nH]nc(COc3ccccc3)c2C1`: the “Percent Effect” value (30 µM, 30.03 µM) is recorded as -57.79%.

`CCCn1ccnc1-c1cccc(NC(=O)C2CCCOC2)c1` (configuration not stated): the “Percent Effect” value (30.3 µM, […]) is listed as -87.17%. `CCCNCc1cc2c(C)cc(C)cc2n2c(=O)n(C)nc12`: under “30.3 µM, […]”, the “Percent Effect” value was 24.54%. Turning to `CCn1ccnc1C1CCN(Cc2c(F)cccc2F)CC1`, the “Percent Effect” value (30 µM, 30.03 µM) is on record as 86.79%.

With `O=S(=O)(CCNCc1cc(O)c2cc(F)ccc2n1)N1CCCC1`, the “Percent Effect” value (30 µM, 30.03 µM) stood at 71.96%. Turning to `COc1cccc(CN2CCCC2c2ccc[nH]2)c1` (configuration not stated), the “Percent Effect” value (30 µM, 30.03 µM) turned out to be 1.101%. On the same count and under the same terms, the same measure for `c1cc(N2CCC(CN3CCOCC3)CC2)c2sccc2n1`: -9.098%.

With `Cc1cc2occ(CC(=O)N3CCC(O)(CN(C)C)C3)c2cc1Cl` (configuration not stated), the “Percent Effect” value (30.3 µM, […]) was 99.94%. For `Cc1ccc(-c2nc(CN3C[C@@H](C)NC[C@@H]3C)c(C)o2)s1`, where the note is “30.3 µM, […]”, the “Percent Effect” value came to 11.25%. For `Cc1cnn(C2CN(Cc3noc(C4CC4)n3)C2)c1`, where the note is “30.3 µM, […]”, the “Percent Effect” value is reported as -128.4%. As for `O=C(c1cc(-c2ccn(CC3CC3)n2)n2ccccc12)N1CCOCC1`, the “Percent Effect” value (30.3 µM, […]) amounted to 100.3%. With `COc1ccc(OC)c([C@@H]2N[C@H](c3nccs3)Cc3ccsc32)c1`, for the setting “30.3 µM, […]”, the “Percent Effect” value is on record as 15.15%.

`COc1cccc(CNC2CCCOc3cc(C)ccc32)n1` (configuration not stated): the “Percent Effect” value (30 µM, 30.03 µM) is -17.07%. The same measure, in the same setting: the value for `CN(Cc1ccco1)Cc1cncc2c1CCN(c1ncccn1)C2.Cl.Cl` was 54.64%; that for `CC(C)NC(=O)c1csc(NC2CC2)n1` was -15.9%. Take `Cl.c1cnc(Nc2cncc(C3CCCN3)n2)cn1` (configuration not stated): the “Percent Effect” value (30.3 µM, […]) was determined as 99.3%. Consider `O=C(COC[C@@]12CCC[C@@H]1CN(C1CCCC1)C2)N1CCCC1.O=C(O)C(F)(F)F`, for which the “Percent Effect” value (30.3 µM, […]) is given as -80.12%. `CSc1ccc(CNC(c2ccccc2F)c2nccn2C)cc1.Cl` (configuration not stated): the “Percent Effect” value (10 µM) is reported as -81.16%.

With `CN(C)C(=O)Cc1ccccc1NCc1cccc2cccnc12`, the “Percent Effect” value (30.3 µM, […]) turned out to be 4.964%. In the case of `CN(C)C(=O)Cc1ccccc1NCc1cc(C#N)ccc1F`, the “Percent Effect” value (30.3 µM, […]) is reported as -2.182%. For the molecule `CN(C)C(=O)Cc1ccccc1NCc1cccc(F)c1F`, the “Percent Effect” value (30.3 µM, […]) was 97.11%. `CN(C)CCNC(=O)c1sccc1N(C)S(=O)(=O)c1ccc(Cl)cc1`: under “30 µM, 30.03 µM”, the “Percent Effect” value is -35.26%.

With `COc1ccc(-c2cc(CN)ccc2F)c(OC)c1OC`, the “Percent Effect” value (30.3 µM, […]) is -22.81%. Consider `COc1ccc(-c2ccccc2CN)c(OC)c1`, for which, where the note is “30 µM, 30.03 µM”, the “Percent Effect” value is -56.26%. Consider `COc1ccc(-c2ccccc2CCN)c(OC)c1OC`, for which the “Percent Effect” value (30 µM, 30.03 µM) was determined as 106.1%. As for `CO[C@H]1CCN(Cc2ccoc2)C[C@@H]1Cc1ccccc1.O=C(O)C(F)(F)F`, the “Percent Effect” value (30.3 µM, […]) is -12.49%.

On to `C[C@@H]1C[C@@H]2CCN(C(=O)c3ccncn3)C[C@H]2O1`, for which the “Percent Effect” value (30 µM, 30.03 µM) is given as -27.33%. In the case of `COc1cc(N2CCC3(CCCN(C(=O)c4cnccn4)C3)C2)ncn1.O=C(O)C(F)(F)F` (configuration not stated), the “Percent Effect” value (30 µM, 30.03 µM) is reported as -22.02%. Turning to `O=C(NCCCN1CCOCC1)c1cc(-c2ccc3c(c2)CCO3)n[nH]1`, the “Percent Effect” value (30 µM, 30.03 µM) was 57.45%. As to `O=C(NCCCO)c1cc(-c2ccc3c(c2)CCO3)n[nH]1`, for the setting “30 µM, 30.03 µM”, the “Percent Effect” value is recorded as -14.14%. Take `O=C(NCCN1CCOCC1)c1cc(-c2ccc3c(c2)CCO3)n[nH]1`: where the note is “30 µM, 30.03 µM”, the “Percent Effect” value worked out at 31.8%. As for `O=C(NCc1nnc2n1CCCCC2)N(CC1CCOC1)C1CC1` (configuration not stated), the “Percent Effect” value (30 µM, 30.03 µM) is recorded as -56.14%. On to `CNc1cc2c(nn1)CCN(C(=O)c1cccc3c1OCCO3)C2`, for which, under “10 µM”, the “Percent Effect” value is -31.25%.

Consider `OCC1(Cc2ccc(Cl)cc2)CCN(Cc2ccccc2O)CC1`, for which the “Percent Effect” value (30.3 µM, […]) was -146.1%. `COc1ccc(CN2CCC(CO)(Cc3ccc(Cl)cc3)CC2)c(O)c1`: the “Percent Effect” value (30.3 µM, […]) was -63.01%. As to `COc1cccc(CN2CCC(CO)(Cc3ccc(Cl)cc3)CC2)c1O`, the “Percent Effect” value (30.3 µM, […]) came out at 102.9%. As to `CC(C)CNC(=O)[C@H]1C[C@@H]2CN(C(=O)Nc3ccc(F)cc3)C[C@H]1O2`, the “Percent Effect” value (30 µM, 30.03 µM) is on record as -34.27%. Take `O=S(=O)(c1ccccc1)N1CCC2(CCCN2Cc2cccc(F)c2)C1` (configuration not stated): for the setting “30.3 µM, […]”, the “Percent Effect” value worked out at 56.8%. Consider `O=S(=O)(c1ccccc1)N1CCC2(CCCN2Cc2ccc(Cl)cc2)C1` (configuration not stated), for which the “Percent Effect” value (30.3 µM, […]) came out at 61.41%. Consider `O=S(=O)(c1ccccc1)N1CCC2(CCCN2Cc2ccccc2Cl)C1` (configuration not stated), for which the “Percent Effect” value (30.3 µM, […]) is listed as 33.63%. As to `CCS(=O)(=O)N1CCCC2(CCCN2Cc2cccc(F)c2)C1.O=C(O)C(F)(F)F` (configuration not stated), the “Percent Effect” value (30 µM, 30.03 µM) was -82.26%.

Turning to `O=C(O)C(F)(F)F.O=C(O)C(F)(F)F.O=S(=O)(c1ccccc1)N1CCC2(CCCN2Cc2cccnc2)C1` (configuration not stated), the “Percent Effect” value (30.3 µM, […]) is given as -446.5%. For `O=C(O)C(F)(F)F.O=S(=O)(c1ccccc1)N1CCC2(CCCN2Cc2cccc(Cl)c2)C1` (configuration not stated), the “Percent Effect” value (30 µM, 30.03 µM) is -34.57%.
